From PubChem BioAssay
Hits are enriched below; roughly 19% of the tested compounds scored in any of these assays.
SW480 rereplic = induces DNA re-replication in SW480 colon adenocarcinoma cells; SW480 DNA re-replication, Hoechst DNA content imaging, 48 h; Potency, µM (top dose mostly 46.1 µM), usual class: activators; 340,000 tested, 1.8% active; also: nearly all actives have a fitted effect of over 55% in size
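DNA re-replication was detected as more nuclei of elevated Hoechst intensity after 48 hr exposure to compound (23 nL pinned per well of 250 cells).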
Chronic BCR inh = blocks chronic active B-cell receptor signaling; ABC-DLBCL IkBa-CBG/CBR reporter, luminescence ratio, 4 h; Potency, µM (highest dose often 46.1 µM), usual class: inhibitors; 340,000 tested, 0.05% active; active = well fitted inhibition curve with a large enough effect in the signal ratio, with a control signal flat, not every such curve was filed as active; inconclusive = small, poorly fitted or top-dose-only effect, or effect the other way, or a change in a side signal; the % refers to the signal ratio
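TMD8 ABC-DLBCL cells carrying doxycycline-inducible green luciferase fused to IkappaBalpha plus unfused red luciferase were exposed to compounds (up to 46 uM) for 4 hrs at 37C. Activity came from the overlap-corrected green/red luminescence ratio.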
DT40 TDP1 no CPT = qHTS for Inhibitors of human tyrosyl-DNA phosphodiesterase 1 (TDP1): qHTS in cells in absence of CPT | 420,000 tested, 15% active | Potency, µM (doses to about 46.2 µM), most hits filed as inhibitors | AID 686978, 2013 | DT40 Tdp1-/- hTDP1 cells, no CPT, ATP luminescence, 48 h; also: nearly all actives have a fitted effect of over 55% in size
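Growth kinetics read by CellTiter-Glo luminescence after ≥48 hr at 37 °C. Cells: DT40 Tdp1-/- stably carrying human TDP1, 400 per well, compound exposure in the absence of CPT (DMSO vehicle).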
MCF10A rerep = inducers of DNA re-replication in MCF 10A breast cells; Potency, µM (top dose mostly 46.1 µM), hits mostly activators; MCF 10A DNA re-replication, Hoechst nuclear intensity, 48 h; 350,000 tested, 2.9% active; also: nearly all actives have a fitted effect of over 50% in size
TDP1 cell CPT = growth inhibition of DT40 Tdp1-/-;hTDP1 cells with camptothecin (screen for TDP1 inhibitors); chicken DT40 Tdp1-/-;hTDP1 cells + 20 nM CPT, ATP luminescence, 48 h; Potency, µM (series often up to 46.2 µM), actives largely listed as inhibitors; 420,000 tested, 12% active; AID 686979; also: nearly all actives have a fitted effect of over 55% in size
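Chicken DT40 Tdp1-/- cells complemented with human TDP1, 400 cells/well, exposed to compounds plus 20 nM camptothecin for at least 48 h at 37 C; viability read as ATP content by CellTiter-Glo luminescence.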
IL-1B inflam inh = blocks inflammasome-driven IL-1 beta release; THP-1 LPS/ATP IL-1B secretion, AlphaLISA, 16 h; stronger effect = lower value; AID 743279; activity change, % at 57.5 µM; 360,000 tested, 4.7% active; in the data active = activity change below about -50%; inconclusive = mostly about -30% to -49%
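THP-1 cells pretreated 1 hr with compounds (up to 57.5 uM final), then stimulated with LPS (250 ng/mL final) plus ATP (1.25 mM final); secreted IL-1B measured by AlphaLISA after 16 hr, decreased signal indicating inhibition.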
Numbers stand for hits; 0 = inactive; ? = inconclusive; - = not tested or not shown; [ ] = dose if it differs, or a comment. Unless noted, calls follow the shape of the dose curve; as a rule, active = well fitted curve in the direction sought with a large enough effect; inconclusive = small, poorly fitted or top-dose-only effect, or another doubt; inactive = no such curve, though single readings can be large; an effect the other way counts as inactive or inconclusive.

SMILES | SW480 rereplic | Chronic BCR inh | DT40 TDP1 no CPT | MCF10A rerep | TDP1 cell CPT | IL-1B inflam inh
Cc1nnc(NC(=O)c2ccc(S(=O)(=O)N(C)c3ccccc3)cc2)s1 | 0 | 0 | 0 | ? | 0 | 0
CC(C)(C)C(=O)[C@@H]1[C@@H]2C(=O)N(C3CCCCC3)C(=O)[C@@H]2[C@H]2c3ccccc3C=CN12 | 0 | ? | ? | ? | 23µM | 0
CCOc1ccc(OCC)c(NC(=O)C2CCCN(S(=O)(=O)c3cccs3)C2)c1 (centres undefined) | 0 | 0 | 16µM | 0 | ? | 0
COc1ccccc1NC(=O)COC(=O)c1cc2ccccc2cc1O | 0 | 0 | 0 | 0 | 0 | 0
CN(C)c1nc(OCCNC(=O)COc2ccc(Cl)cc2Cl)nc(N(C)C)n1 | 0 | 0 | 8.2µM | 0 | 7.3µM | 0
Cc1cc(/C=C2\C(=N)N3N=C(c4ccco4)SC3=NC2=O)c(C)n1Cc1ccccc1 | 0 | 0 | 0 | 21µM | 0 | -
Cc1ccc(C)c(Nc2nn3c(=O)c4ccc(C(=O)N(C)Cc5ccccc5)cc4nc3s2)c1 | - | - | 20.6µM | - | 9.2µM | -
O=C(CC(c1cccs1)N1Cc2ccccc2C1=O)Nc1ccccc1F (centres undefined) | - | - | 20.6µM | - | ? | -
CCOc1ccccc1C(=O)Nc1nc2c(s1)CC(C)CC2 (centres undefined) | - | - | 21µM | - | ? | -
Cc1ccc(-c2nc(NCCCO)c3ccccc3n2)cc1 | 0 | ? | ? | 0 | ? | ?
Cc1ccc2[nH]c(=O)c(CN(CCCN(C)C)C(=O)Nc3ccc(Cl)cc3)cc2c1 | ? | 0 | 6.3µM | 0 | 7.1µM | -54
CN(Cc1ccc(Cl)cc1Cl)C(=O)c1cccc(S(=O)(=O)NCc2ccccc2)c1 | 0 | - | ? | 0 | ? | ?
CN1CCC(CN2c3ccccc3Sc3ccccc32)C1 (centres undefined) | - | - | 12µM | - | 19µM | -
COc1cc(C=C2C(=O)c3ccccc3C2=O)cc(OC)c1OC | 0 | ? | 0 | 0 | ? | 0
O=C(CN1CCN(C(=O)CN2C(=O)NC3(CCCC3)C2=O)CC1)Nc1cccc(F)c1 | 0 | 0 | 0 | 0 | 0 | 0
CCOC(=O)C1=C(C)N(C)C(=S)NC1c1cc(OC)ccc1OC (centres undefined) | 0 | ? | 20.6µM | 0 | ? | 0
CCOC(=O)c1nnn(-c2nc(N(C)C)nc(N(C)C)n2)c1C | 0 | 0 | 0 | 0 | 0 | 0
O=c1c(-c2cccs2)nc2ccccc2n1C(c1ccccn1)c1nc2ccccc2[nH]1 (centres undefined) | - | - | 15µM | - | ? | 0
Cc1c(C(=O)N(CCO)Cc2ccccc2)oc2c(F)cccc12 | 0 | 0 | 0 | 0.73µM | ? | 0
COc1ccc(S(=O)(=O)Nc2cccc(C(C)=O)c2)cc1Br | 0 | 0 | ? | 0 | 0 | -70.8
CC(C)(C)NC(=O)NC(=O)CN1CCCCCCC1 | 0 | 0 | 0 | 0[9.22 µM] | 0 | 0
CCC(=O)Nc1c2c(nn1-c1ccc(OC)cc1)CSC2 | 0 | 0 | 0 | 0 | 0 | 0
COc1ccc(CN2CCN(C(=O)c3cccc4ccccc34)CC2)cc1Br | 0 | ? | ? | 0 | 0 | -64.5
COc1cccc(C2=CC(c3ccc(C)cc3)n3ncnc3N2)c1 (centres undefined) | - | 0 | - | - | - | -
Cc1cccc(NC(=S)NNC(=O)COc2ccc(Cl)cc2Cl)c1 | 0 | 0 | 0 | 0 | 0 | 0
SMILES | SW480 rereplic | Chronic BCR inh | DT40 TDP1 no CPT | MCF10A rerep | TDP1 cell CPT | IL-1B inflam inh
COc1ccc(CN2CCN(Cc3cc(=O)oc4cc(C)ccc34)CC2)c(OC)c1OC | 0 | ? | 16.4µM | 6.51µM | 25.9µM | 0
CC(=O)c1ccc(-c2c(CCO)sc3ccccc23)cc1 | - | - | ? | - | ? | 0
Cc1ccc(-c2c(C(=O)NCc3ccccc3)oc(=O)c3ccccc23)cc1 | 0 | 0 | ? | 0 | ? | 0
CC(C)(C)C1CCc2c(sc(NC(=O)c3cccc(Cl)c3)c2C(=O)NCc2ccco2)C1 (centres undefined) | - | - | 0 | - | 0 | -
COc1cc(Cl)c(C)cc1NC(=O)c1ccccc1NC(=O)CN1CCN(c2ccccn2)CC1 | 0 | - | 25.9µM | ? | 18.4µM | -66.3
O=C(Cc1ccccc1[N+](=O)[O-])N1CCN(c2ccc(F)cc2)CC1 | 12µM | ? | 0 | 0 | 0 | 0
O=C(CSc1ncccn1)NC1CCS(=O)(=O)C1 (centres undefined) | 0 | 0 | 0 | 0 | 0 | 0
CCOC(=O)c1c(C)[nH]c(C)c1C(=O)CSc1nc2ccccc2c(=O)n1-c1ccc(Cl)cc1 | ? | ? | 18.4µM | ? | 16.4µM | 0
O=C(CCS(=O)(=O)c1cc(Br)cc2c1N(C(=O)C1CC1)CC2)N1CCN(c2cccc(C(F)(F)F)c2)CC1 | - | - | 18µM | - | 16µM | -
O=C(NC1CC1)c1cccc2c1C(=O)c1ccc(N3CCC(Cc4ccccc4)CC3)cc1S2(=O)=O | ? | 0 | 13µM | ? | 23µM | 0
COc1cccc(-c2ccc3c(c2)C2CC3CCN2C(=O)c2ccc(-c3ccccc3)cc2)c1 (centres undefined) | - | - | 18.4µM | - | ? | 0
CCOc1ccc2c(c1)C(=O)c1cc(OCC(=O)O)ccc1-2 | 0 | ? | 0 | 0 | ? | 0
Cc1ccc(S(=O)(=O)N(CC(=O)Nc2ccc3c(c2)OCO3)c2ccc(C)c(Cl)c2)cc1 | - | - | ? | - | 16µM | -
CC1(C)CC(C(CC(=O)Nc2nccs2)c2ccccc2)CCO1 (centres undefined) | 0 | 0 | 18µM | ? | ? | 0
Cn1c(Cl)cnc1C1CC(=O)c2cc(Cl)ccc2O1 (centres undefined) | 10.3µM | ? | 2.59µM | ? | 4.11µM | -95.1
Fc1ccc(/C=N/c2c(-c3ccc(F)cc3)nc3n2CCS3)cc1 | 0 | 0 | 0 | 0 | 0 | 0
O=C(Nc1nc2n(n1)C(c1ccc(F)cc1)C=C(c1ccccc1)N2)c1cccc([N+](=O)[O-])c1 (centres undefined) | - | - | 10µM | - | 18µM | -
COc1cccc(-n2c(N)c(C(=O)Nc3c(C)n(C)n(-c4ccccc4)c3=O)c3nc4ccccc4nc32)c1 | 0 | 0 | ? | ? | 0 | -
CC(C)(C)c1cc(C2=CSC3=NCCN23)cc(C(C)(C)C)c1O | ? | 0 | ? | ? | ? | 0
Cc1nc2c3cc(Cl)ccc3n(CCN3CCCCC3)c2s1 | 15µM | 0 | 23µM | 18µM | 21µM | 0
CCOc1ccc(-n2nc(CO)c(C(=O)NCc3ccc(Cl)cc3)n2)cc1 | - | - | 0 | - | 0 | -
OC(c1ccc(F)c(F)c1)c1nc(-c2ccc(Cl)cc2)cs1 (centres undefined) | - | - | 16µM | - | ? | 0
COC(=O)c1ccc(/C=N/Nc2nc3ccccc3[nH]2)cc1 | 0 | ? | ? | 0 | ? | 0
